High-throughput results as filed in PubChem.
Shown is part of a subset that was picked to be rich in hits.
Methyltransferases = Primary Screen for Target Class Profiling of Small Molecule Inhibitors of Methyltransferases. purified enzyme, MTase-Glo SAH luminescence; stronger effect = lower value. AID 1745853, 2022. calls only at 40 µM. hit rate 3.9% among 25,000; call rule not given here
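Each enzyme was reacted with SAM and its substrate, with compounds tested once at 40 uM; SAH formed was read by MTase-Glo luminescence.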
* = called active by the depositor. % is scaled to controls: 0 for no effect and ±100 for the full control effect.

`CCN(CC)C(=S)SSC(=S)N(CC)CC` gave Methyltransferases active.
For CN1C(=O)c2cc(C(=O)N3CCN(c4ccccc4F)CC3)nn2CC1(C)C(=O)NC1CCCCC1 (stereo not drawn) the results were Methyltransferases inactive.
For CC(C)CCn1c(=O)c2ccccc2n2c(CCC(=O)NCCc3ccc(Cl)cc3)nnc12 the results were Methyltransferases inactive.
Screening CCN1C(=O)c2cc(C(=O)NCc3ccc(OC)c(OC)c3)nn2CC1(C)C(=O)NC1CCCC1 (stereo not drawn) returned Methyltransferases inactive.
O=C(NCCc1ccccc1)C1CCC(=O)N(CCCN2CCOCC2)C1 (stereo not drawn) was read as Methyltransferases inactive.
Screening Oc1ccc(C2CNCc3sccc32)cc1O (stereo not drawn) returned Methyltransferases active.
C=C1CC[C@@H](O)[C@]2(C)C[C@H]3OC(=O)C(=C)[C@H]3CC12 (stereo partly drawn) was read as Methyltransferases inactive.
Clc1cc(NCc2ccccc2Cl)n2nccc2n1 was read as Methyltransferases inactive.
Screening Cc1noc(C)c1C(=O)N1CCOc2ccc(CCC(=O)NCC3CC3)cc2C1 returned Methyltransferases inactive.
`CC(=O)O[C@@H]1C[C@@H](C)[C@](O)(CCC2=CC(=O)OC2)[C@@]2(C)CCCC(C)(C)C12` (stereo partly drawn) gave Methyltransferases inactive.
Cc1cccc(NS(=O)(=O)c2cc3c(cc2Cl)n(C)c(=O)n3C)c1 was read as Methyltransferases inactive.
`O=C(NC1CCCCC1)c1ccc2oc(-c3ccnc(Cl)c3)nc2c1` gave Methyltransferases inactive.
For Nc1nc(NCCNc2ncc(-n3ccnc3)c(-c3ccc(Cl)cc3Cl)n2)ccc1[N+](=O)[O-] the results were Methyltransferases active.
CCCCNc1ncc2c(-c3ccc(CN4CCN(C)CC4)cc3)cn(C3CCC(O)CC3)c2n1 (stereo not drawn) was read as Methyltransferases inactive.
`CC1CCC(NC(=O)C2(C)Cn3c(cc4sccc43)C(=O)N2CCc2ccccc2)CC1` (stereo not drawn) gave Methyltransferases inactive.
O=C(O)CO[C@@H]1COCC[C@H]1NC(=O)c1cc2c(s1)CCCCC2 was read as Methyltransferases inactive.
O=C(Nc1ccc(F)cc1)c1cc(-c2ccc[nH]2)n[nH]1 was read as Methyltransferases inactive.
For CN1CCN(CCCN2C(=O)c3cc4occc4n3CC2(C)C(=O)NC2CCCCC2)CC1 (stereo not drawn) the results were Methyltransferases inactive.
For CN(C)CCNC(=O)c1cc2n(n1)CC(C)(C(=O)NCc1ccccc1)N(C)C2=O (stereo not drawn) the results were Methyltransferases inactive.
`COc1cc(CCCO)ccc1O[C@@H]1O[C@H](CO)[C@@H](O)[C@H](O)[C@H]1O` gave Methyltransferases inactive.
OC[C@H]1O[C@@H](OCCc2ccc(O)cc2)[C@H](O[C@@H]2OC[C@](O)(CO)[C@H]2O)[C@@H](O)[C@@H]1O was read as Methyltransferases inactive.
For CC(C)Cn1c(=O)c2ccc(C(=O)NC(C)C)cc2n2c(=O)n(Cc3cccc(Cl)c3)nc12 the results were Methyltransferases inactive.
Screening CCc1nc(NC(=O)Cn2nc3c(cc2=O)CCCC3)sc1C returned Methyltransferases inactive.
Screening CC1CCC(NC(=O)C2(C)Cn3c(nc4ccccc43)C(=O)N2CCCc2ccccc2)CC1 (stereo not drawn) returned Methyltransferases inactive.
For CC(C)(Oc1nn(CCN2CCOCC2)c2ccccc12)C(=O)NCc1ccncc1 the results were Methyltransferases inactive.
O=C(Cn1ccc2cc(S(=O)(=O)N3CCCC3)ccc21)NCc1ccccc1Br was read as Methyltransferases inactive.
For CC(=O)O[C@H]1C[C@@H](O)C(C)(C)C2C[C@@H](OC(C)=O)[C@]3(C)C(CC[C@@]4(C)[C@H](c5ccoc5)OC(=O)[C@H]5O[C@]543)[C@]21C (stereo partly drawn) the results were Methyltransferases inactive.
For O=C(NCC(F)F)C1CCCN1C(=O)c1cccc(-c2ccccn2)c1 (stereo not drawn) the results were Methyltransferases inactive.
For CC(C)[C@@H](C(=O)O)N1Cc2c(cc(O)c3c2O[C@]2(C3)[C@H](C)CCC3C(C)(C)[C@H](O)[C@H](O)C[C@@]32C)C1=O (stereo partly drawn) the results were Methyltransferases inactive.
Cc1cnc(C2CC2)n1C1CCN(S(=O)(=O)c2cccc(F)c2)CC1 was read as Methyltransferases inactive.
Screening CNC1(C)C2CCC(C2)C1(C)C (stereo not drawn) returned Methyltransferases inactive.
Screening C=C1C(=O)OC2/C=C(/C)C3=CC(=O)C(C)(CC(OC(=O)/C(C)=C/COC(C)=O)C12)O3 (stereo not drawn) returned Methyltransferases active.
For O=c1[nH]c2ccc(S(=O)(=O)Nc3ccc(F)c(Cl)c3)cc2[nH]1 the results were Methyltransferases inactive.
CCC(C)NC(=O)c1ccc2c(=O)n(C)c3nnc(SCC(=O)Nc4ccc(OC)cc4)n3c2c1 (stereo not drawn) was read as Methyltransferases inactive.
For CN1CCOc2c(C(=O)NCc3cnn(C)c3)cc(-c3ccc([S+](C)(=O)[O-])cc3)cc21 the results were Methyltransferases inactive.
For COc1ccc(Cl)cc1NC(=O)CSc1nnc2n(CC(C)C)c(=O)c3cc(F)ccc3n12 the results were Methyltransferases inactive.
`CC1(O)CCC2C(C3C1CCC3(C)O)C2(C)C` (stereo not drawn) gave Methyltransferases inactive.
For COc1ccc(OC)c(S(=O)(=O)N2CCC(C)CC2)c1 the results were Methyltransferases inactive.
`COc1cc(N2CCC(N3CCN(C)CC3)CC2)ccc1Nc1ncc(Cl)c(Nc2ccccc2S(=O)(=O)C(C)C)n1` gave Methyltransferases active.
Cc1coc2c1C(=O)C(=O)c1c-2ccc2c1CCCC2(C)C was read as Methyltransferases active.
c1ccc(Nc2cc3c(cn2)NCCN(Cc2ccccn2)C3)cc1 was read as Methyltransferases inactive.
`COc1ccccc1CC(C(=O)O)N(C)C(=O)c1ccccc1` (stereo not drawn) gave Methyltransferases inactive.
For CC1CCC(NC(=O)C2(C)Cn3c(ccc3-c3ccco3)C(=O)N2Cc2ccccc2Cl)CC1 (stereo not drawn) the results were Methyltransferases inactive.
For COc1ccccc1CNCCCCCCNCCCCCCCCNCCCCCCNCc1ccccc1OC the results were Methyltransferases active.
For COC1OC(=O)C2=C1C1(C)CCCC(C)(C)C1CC2O (stereo not drawn) the results were Methyltransferases inactive.
`Oc1ccc(CNc2ccccc2F)c2cccnc12` gave Methyltransferases active.
For N.N.O=C(O)C1(C(=O)O)CCC1.[Pt+2] the results were Methyltransferases active.
